# Data reported in PubChem BioAssay AID1578 (Sanford-Burnham Center for Chemical Genomics, 2009).
# Hit rate of the full screen: of about 290,000 compounds, about 3,000 (1%) were called active. What follows is part of a selection rich in actives, with near analogues and random picks from the rest. Unmarked numbers belong to inactive results. Rule as the data show it: active = inhibition mostly above about 36% (no sharp cut-off); inactive = mostly below about 34%.
# Assay: inhibition of NOD1-driven NF-kB reporter – cell-based, luminescence, uHTS, primary screen (AID 1578);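 also: HEK-293T reporter cells stimulated with the NOD1 agonist gamma-tri-DAP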
# Details: NOD1-driven NF-kB luciferase reporter cells, at 4 µM, stronger effect = higher value
row,SMILES,inhibition
1,Cc1cc(N2CCN(C)CC2)nc2ccc(NC(=O)CCC(=O)NCCC(C)C)cc12,-10.6%
2,Cc1cccc(C)c1NC(=O)CSc1nnc([C@@H]2CCCN2C(=O)OC(C)(C)C)o1,-0.7%
3,Nc1ccc(NC2C[C@@H](C(=O)O)NC2=O)cc1 (some centres not stated),-25.3%
4,COc1ccc(-c2nc3ccccc3n2Cc2ccccc2)cc1,14.3%
5,CCOC(=O)CNC(=O)CSc1ncnc2c1cnn2Cc1ccccc1,55.8% (active)
6,Cc1cc(C)cc(NC(=O)C[n+]2ccccc2)c1,45.4%
7,Cc1cc(-c2nc3cccnc3s2)ccc1NS(=O)(=O)c1ccc2c(c1)OCCO2,-4%
8,O=C1N/C(=N/c2ccccn2)SC1Cc1ccccc1 (configuration not stated),-21%
9,O=Cc1ccc(N2CCCC2)c([N+](=O)[O-])c1,-40.9%
10,NC(=O)N/N=C/c1c(O)ccc2oc3c(c12)CCCC3,-15.5%
11,CS(=O)(=O)c1ccc(S(=O)CC(=O)Oc2ccc(Cl)cc2)c([N+](=O)[O-])c1 (configuration not stated),47.4% (active)
12,O=[N+]([O-])c1cnc(Sc2ccncn2)s1,66% (active)
13,CCCOC(=O)Cn1cnc2scc(-c3ccc(OC)cc3)c2c1=O,41.3%
14,CN(C)c1ccc(Nc2nc(N)c3ccccc3n2)cc1,73.8% (active)
15,COc1cccc(CNC(C)(C)CO)c1OCc1ccc(Cl)cc1,-33%
16,CCCCCCCN(C(=O)CCl)c1cccc(C)c1,57.4% (active)
17,COc1ccc2cc3c(N)nn(C(=O)Cc4ccc(Cl)cc4)c3nc2c1,14.9%
18,O=C(O)c1ccc(C(=O)C(=O)c2ccccc2)cc1,-2.3%
19,Cc1cccc(NC(=S)NNc2ncc(C(F)(F)F)cc2Cl)c1,34.9%
20,COc1cccc(CN(C)C(=O)CNC(=O)c2ccc3c(c2)OCO3)c1OC,-8.5%
21,CC(C)Nc1nc(Cl)nc(N(C#N)CN2C(=O)c3ccccc3S2(=O)=O)n1,-4.8%
22,COc1ccccc1-c1nc(-c2ccccn2)no1,27.3%
23,CN1C(=O)c2cccc(NC(=O)Cc3ccccc3)c2C1=O,5.1%
24,COc1ccc(OC)c(Nc2nc(NCc3ccco3)nc(N)c2[N+](=O)[O-])c1,-6.4%
25,O=C(NCCNC(=O)c1ccccc1)c1ccccc1,-9.5%

row,SMILES,inhibition
1,COc1ccc(C2NCCn3cccc32)cc1 (configuration not stated),112% (active)
2,Cc1ccc(-n2cc(-c3ccccc3)c3c(N4CCOCC4)ncnc32)cc1,20.2%
3,Cn1nnnc1SCC(=O)N1CCN(C(=O)c2ccco2)CC1,-32.2%
4,O=C(NCc1ccco1)c1ccc(Cl)c(S(=O)(=O)Nc2ccccc2)c1,-15%
5,COc1ccc(N(C(=O)CCl)C(C(=O)NCCc2ccccc2)c2cccs2)cc1Cl (configuration not stated),63.5%
6,CC(=O)NC1(c2ccccc2)CCN(c2cc(C)nc(-c3ccccc3)n2)CC1,52.2% (active)
7,COc1ccc(/C=C/c2nc3ccccc3n2C)cc1,74.4% (active)
8,COc1ccc(S(=O)(=O)NC(N)=NCCc2ccc(OC)c(OC)c2)cc1C,-11.6%
9,CN(C)C(CNc1ncnc2sccc12)c1ccccc1 (configuration not stated),4%
10,COCc1[nH]nc2c1C(c1cccc(OC)c1)C(C#N)=C(N)O2 (configuration not stated),4.9%
11,COC(=O)CC1(C(=O)OC)Oc2ccc(Br)cc2C(=O)N1c1cc(Cl)cc(Cl)c1 (configuration not stated),-11.1%
12,O=C(NCCc1ccccc1)C(=O)NCC1OCCCN1S(=O)(=O)c1cccs1 (configuration not stated),-40.9%
13,CCn1c(=O)c(C(=O)Nc2cnccn2)c(O)c2ccccc21,7.9%
14,CCc1ccc(N/C(SCc2cccc(F)c2)=C(/C#N)C(=O)NCc2ccco2)cc1,3.2%
15,N#Cc1c(NC(=O)CSc2nnc(-c3ccccc3O)n2-c2ccccc2)sc2c1CCCC2,-23.8%
16,O=C(CN1CC(c2ccccc2)CC1=O)Nc1ccc2c(c1)OCO2 (configuration not stated),-14%
17,CN1C2CCC1/C(=C\c1ccccc1F)C(=O)/C2=C/c1ccccc1F,34.2%
18,COc1cccc(CN(Cc2ccco2)C(c2ccc(F)cc2)c2nnnn2C(C)(C)C)c1 (configuration not stated),50.8% (active)
19,O=C1[C@H]2[C@@H](c3ccc(Cl)cc3)N3C(=O)N(c4cccc(Br)c4)C(=O)[C@@]3(Cc3ccc(Cl)cc3)[C@H]2C(=O)N1C1CCCCC1,45.6% (active)
20,C=CCN(c1ccccc1C(=O)O)S(=O)(=O)c1ccc(C)cc1,-26.8%
21,COc1ccc(C(=O)ON=C2CCN(C)CC2)cc1,-31.9%
22,Fc1ccc2nc(Nc3nc4c(F)cc(F)cc4s3)sc2c1,2.7%
23,Cc1ccc(NC(=O)c2ccc(Nc3c([N+](=O)[O-])cc([N+](=O)[O-])cc3[N+](=O)[O-])cc2)cc1,4.8%
24,CNC(=S)Nc1cc(S(=O)(=O)Nc2cc(Cl)ccc2Cl)ccc1N1CCCC1,2.1%
25,O=C(O)c1cc(-c2ccco2)nc2cc3ccccc3cc12,-6.3%

row,SMILES,inhibition
1,CC(=O)Nc1ccc(NC2=Nc3ccccc3N3C2=Nc2c(c(C)nn2-c2ccccc2)C3c2ccccc2)cc1 (configuration not stated),99% (active)
2,O=C(COC(=O)Cc1ccc(Cl)cc1)Nc1c(F)cccc1F,-44%
3,CC(C)Oc1ccc(C(CC(=O)O)NC(=O)C2CCCCC2)cc1 (configuration not stated),-11.6%
4,Nc1nn(-c2ccccc2)c(N)c1N=Nc1ccc2c(c1)OCO2,-68.3%
5,O=C(Nc1sc2c(c1C(=O)O)CCC2)c1ccccc1,26.9%
6,CCCCCCc1cc2cc(S(=O)(=O)c3ccc(C)cc3)c(=O)oc2cc1O,-36.3%
7,Cc1onc(-c2ccccc2Cl)c1C(=O)OCC(=O)c1c(N)n(C)c(=O)n(C)c1=O,-8.2%
8,CCN(CC(=O)Nc1c(F)cccc1F)C(=O)c1n[nH]c2ccccc12,-21.6%
9,Fc1ccccc1Sc1ccccc1CNC1=NCCN1,64.4% (active)
10,Cc1cc(C(=O)NNS(=O)(=O)c2ccc(C(C)(C)C)cc2)nn1C(C)(C)C,-6.5%
11,CCCn1c(N)c(N(CCOC)C(=O)/C=C/c2cccc(Cl)c2)c(=O)[nH]c1=O,-16.5%
12,CC(C)NC(=O)CSc1nc(N)c(-c2ccccc2)c(=O)[nH]1,7.6%
13,Clc1ccc(CSc2ncccn2)cc1,-34.4%
14,O=C(N/N=C/c1ccccn1)c1cccc([N+](=O)[O-])c1,20%
15,Clc1ccccc1OCCn1cnc2ccccc21,-21.1%
16,Cc1cccc(N2CCN(C(=O)c3cc(S(=O)(=O)N4CCOCC4)cn3C)CC2C)c1 (configuration not stated),-17.7%
17,CC1CN=C(N(C(=O)Nc2ccccc2)c2ccc(F)cc2)S1 (configuration not stated),1.6%
18,CCN1C(=O)c2ccccc2Sc2ccc(C(=O)NC(C)C)cc21,0.6%
19,Cc1ccc2c(c1)Oc1ccc([N+](=O)[O-])cc1C(=O)N2,-16.6%
20,Fc1ccc(N=c2ssnc2Cl)c(F)c1,-14.2%
21,CC(Oc1ccccc1)c1ccnc2nc(/N=C/N(C)C)nn12 (configuration not stated),-24.9%
22,Cc1ccc(S(=O)(=O)N(CC(=O)N2CCC(C)CC2)c2ccccc2)cc1,-4.7%
23,O=c1c[n+]([O-])c2ccccc2n1OCc1ccccn1,0.2%
24,Fc1ccc(NC(=S)NCc2cccnc2)cc1,-21.1%
25,CC(=O)c1c(C)[nH]c(C(=O)OCC(=O)Nc2ccc([N+](=O)[O-])cc2Cl)c1C,-9%

row,SMILES,inhibition
1,CCOC(=O)c1c(NC(=O)N/N=C/c2ccccc2OCC)sc(C(C)=O)c1C,-33.7%
2,CC(=O)c1cccc(NC(=O)Nc2ccc3c(c2)OCO3)c1,-20.8%
3,Nn1cc(-c2ccccc2)nc1SCC(=O)Nc1cccc(S(N)(=O)=O)c1,3.3%
4,O=C(NCc1ccco1)c1c[nH]c2ccc(S(=O)(=O)N3CCOCC3)cc2c1=O,-21.1%
5,N#C/C(=C\c1ccc(O)c([N+](=O)[O-])c1)C(=O)NCc1ccccc1,-13.6%
6,CCCS(=O)(=O)N1CCCC(C(=O)Oc2ccc(OC)cc2)C1 (configuration not stated),-5.5%
7,CCOC(=O)C(C)NC(=O)c1cn(-c2ccc(OC)cc2)c(=O)c2ccccc12 (configuration not stated),1.9%
8,CCCCNc1ccc(C(CC(N)=O)NC(=O)Cc2ccc(Br)cc2)cc1[N+](=O)[O-] (configuration not stated),-9.3%
9,CC(=O)c1cccc(NC(=O)CNC(=O)Cc2ccccc2)c1,19.8%
10,COc1ccc2sc3ccccc3c(=O)c2c1OC,97.4% (active)
11,CC(NC(=O)c1ccccc1Cl)C1CC2CCC1C2 (configuration not stated),-16.6%
12,COc1ccc(N2C(=O)c3ccc(C(=O)Nc4cc(OC)ccc4OC)cc3C2=O)cc1,-3.6%
13,CN(C)CCCn1c(N)c(C#N)c2nc(C#N)c(C#N)nc21,76.3% (active)
14,Cc1ccc(N2C(=O)/C(=C/c3cccnc3)SC2=S)cc1,56.2%
15,Cn1c(-c2csc(-c3ccccc3)n2)n[nH]c1=S,-29.3%
16,CC(=O)C1=C(O)C(=O)N(CCc2ccccc2)C1c1ccccc1[N+](=O)[O-] (configuration not stated),-12%
17,CC(C)c1ccc2c(c1)c(SC(C)(C)C)c(CC(C)(C)C(=O)O)n2Cc1ccc(Cl)cc1,37.3% (active)
18,C=CCOc1ccccc1C(=O)/C=C1/C(=O)Nc2ccccc21,37.3% (active)
19,COC(=O)c1cn(NC(=O)c2ccccc2[N+](=O)[O-])c(=O)c2ccccc12,-27.3%
20,O=C(Cc1cccs1)Nc1nc2ccccc2s1,-32.2%
21,Nc1nc(=S)[nH]c2c1C1(CCCCC1)Cc1ccccc1-2,-16.2%
22,O=S(=O)(c1ccccc1)c1ncc(C(F)(F)F)cc1O,-25.1%
